# High-throughput results: PubChem, National Center for Advancing Translational Sciences (NCATS)
# This is a sample that favours compounds with a hit; in the whole collection about 10% have one here.
# ALDH1A1 inh: qHTS Assay for Inhibitors of Aldehyde Dehydrogenase 1 (ALDH1A1). Aldehyde dehydrogenase 1A1 (Homo sapiens), P00352. Purified ALDH1A1, NADH fluorescence, propionaldehyde substrate. Potency, µM (titrated, usually from 75.3 µM), inactives show at the highest dose activity, negative = inhibition, actives largely listed as inhibitors. actives 7.3% (n = 220,000);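 further: potency means the concentration at half of the fitted maximal effect; plate controls were no enzyme wells and a reference inhibitor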
# LMNA splice mod: qHTS Assay for Modulators of Lamin A Splicing; actives 0.01% (n = 200,000); Potency, µM (highest dose often 46.1 µM), inactives show at the highest dose ratio change, negative = inhibition, actives largely listed as inhibitors; AID 1487, 2009; HeLa LMNA splicing GFP/RFP minigene ratio, 48 h; active means well fitted inhibition curve with a large enough effect in the signal ratio, with a control signal flat, not every such curve was filed as active; inconclusive means small, poorly fitted or top-dose-only effect, or effect the other way, or a change in a side signal; the % refers to the signal ratio; further: potency means the concentration at half of the fitted maximal effect
#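 S3 HeLa cells stably expressing lamin A-EGFP splicing minigene plus DsRed2, 600 cells/well, 48 h compound exposure at 37C. Laser-scanning cytometry; analysed as GFP (500-530 nm)/RFP (575-640 nm) total intensity ratio; 0.5% DMSO vehicle.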
# HPGD block: qHTS Assay for Inhibitors of HPGD (15-Hydroxyprostaglandin Dehydrogenase) | purified HPGD, NADH fluorescence kinetic, PGE2 substrate | actives 4.3% (n = 150,000) | Potency, µM, for the others: top-dose activity change, negative = inhibition, usual class: inhibitors | AID 894, 2007; further: potency means the concentration at half of the fitted maximal effect
# Target sequence (P15428 whole entry, looked up): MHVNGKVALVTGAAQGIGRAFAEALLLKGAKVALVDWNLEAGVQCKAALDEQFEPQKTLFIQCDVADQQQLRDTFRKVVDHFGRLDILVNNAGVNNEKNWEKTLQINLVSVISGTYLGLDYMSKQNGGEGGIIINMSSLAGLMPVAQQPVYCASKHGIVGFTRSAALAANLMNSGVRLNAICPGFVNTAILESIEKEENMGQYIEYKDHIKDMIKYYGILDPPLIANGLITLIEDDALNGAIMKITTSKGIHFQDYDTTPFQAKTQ
#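 20 nM HPGD preincubated 15 min at room temperature with compound in 50 mM Tris-HCl pH 8, 0.01% Tween 20. Started with 1 mM NAD+ and 30 uM prostaglandin E2; NADH fluorescence (360/450 nm) read 5 times over 30-s intervals, last minus first.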
# Luc counter: Counterscreen for Luciferase (Kinase-Glo TM) Inhibition | Kinase-Glo luciferase, ATP luminescence, 8 min | Potency, µM (highest dose often 38.3 µM), for the others: at the highest dose activity change, negative = inhibition, usual class: inhibitors | actives 0.28% (n = 200,000) | Luciferin 4-monooxygenase (Photuris pensylvanica), Q27757 | AID 1379, 2008; active means well fitted inhibition curve with a large enough effect; inconclusive means small, poorly fitted or top-dose-only effect; further: potency means the concentration at half of the fitted maximal effect; nearly all actives have a fitted effect of over 60% in size
#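 Inhibition of Kinase-Glo luciferase light generation was assessed at 10 uM ATP in pH 7.2 imidazole buffer, with luminescence measured after eight minutes at ambient temperature.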
# PNC assembly inh: High Content Assay for Compounds that inhibit the Assembly of the Perinucleolar Compartment; PC3M PTB-GFP, PNC prevalence imaging, 16 h; active compounds read low; actives 3.1% (n = 140,000); activity change (PNC), negative = inhibition, % at 10 µM;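 active means readout at or below -70, meaning at least 70% loss of cells showing the perinucleolar compartment, a nuclear body marking cancer cells; inconclusive means readout between -30 and a set limit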;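 further: plate controls were DMSO wells for no effect and camptothecin positive control wells for full effect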
#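 PC3M cells stably expressing PTB-GFP, 750–1000 cells/well, treated 16 h at 37 °C with compound (23 nl of library stock), in duplicate. After paraformaldehyde fixation and Hoechst stain, imaged at 20x; PNC prevalence scored by image analysis.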
# Numbers without * were called inactive; ? = inconclusive; . = not tested or not shown; [ ] = remark or other dose. Unless noted, the call rests on the fitted dose curve; in most records, active means well fitted inhibition curve with a large enough effect (not every such curve was filed as active); inconclusive means small, poorly fitted or top-dose-only effect, or another doubt; inactive means no such curve, though single readings can be large or run the other way. Unless noted, on the % scale 0 is the no-effect control and ±100 the full control effect.
SMILES,ALDH1A1 inh,LMNA splice mod,HPGD block,Luc counter,PNC assembly inh
COc1ccc(S(=O)(=O)N2CCCCC2)cc1NC(=O)c1ccc([N+](=O)[O-])o1,3.2µM*,?,.,4%,.
Cc1cc(C(=O)N/N=C/c2ccc3c(c2)OCO3)c(C)o1,6%,6%[46 µM],.,13µM*,.
CCNC(=S)N=Nc1c(O)n(Cc2ccc(Cl)cc2)c2ccccc12,3.5µM*,?,-22%,11%,-21
Cc1cnc(CNc2ncncc2-c2cccnc2)cn1,3%,-2%,.,.,.
CCC1(C)Cc2c(sc3nnn(Cc4ccccc4Cl)c(=O)c23)CO1 (centres undefined),-2%,-3%,-5%,3%,6
O=c1[nH]c2[nH]c(=S)[nH]c(=S)c2[nH]1,?,.,3.5µM*,-2%[7.66 µM],.
O=C(CSc1nc(=O)n(Cc2ccco2)c2c1CCC2)NCc1ccc(Cl)cc1,.,-5%[46 µM],.,.,.
COc1ccc(C(=O)N2CCN(Cc3cc(OC)c(O)c(OC)c3)CC2)cc1OC,22µM*,-7%,.,.,-87*
Cc1cccn2c(=O)c(C(=O)N3CCN(c4ccccc4)CC3)cnc12,.,-3%[46 µM],.,.,.
CC1(C)OC(=O)C(=Cc2ccc(-c3ccc(S(N)(=O)=O)cc3)o2)C(=O)O1,1%,-16%[46 µM],.,-1%,.
CCOC(=O)C1C(=O)NC(SCC(=O)Nc2nccs2)=C(C#N)C1c1ccccc1OCC (centres undefined),6.3µM*,-4%,13µM*,3%,201
Cc1csc(SCc2ccccc2C(=O)O)n1,?,?,-10%,-2%,-17
CCOC(=O)N1CCN(S(=O)(=O)c2ccc(OCC)c(C)c2)CC1,16µM*,?,-9%,2%,25
Cc1ccc(S(=O)(=O)/N=S(/c2ccccc2)C(C)C)cc1 (centres undefined),19µM*,?,.,.,.
COC(=O)c1c(-c2cccs2)csc1NC(=O)c1ccc(C(C)(C)C)cc1,.,-21%[46 µM],.,.,.
Cc1nc2cnc(Nc3ccccc3)nc2n(CCc2ccccc2)c1=O,1%,22%,.,.,.
Cc1cccc(CNC(=O)c2cnc3c(-c4cccc(C)c4)c(C)nn3c2C)c1,.,-6%[46 µM],.,.,.
Cc1c2c(nc3ccccc13)CC(C)(C)CC2=O,14µM*,-10%[46 µM],.,9%,.
CC(C)CCNC(=O)Nc1ccc2c(c1)N(C)C(=O)CS2,2%,9%,-2%,3%,47
C[C@@H](C[C@H](N)C(=O)O)C(=O)O,5%,.,0%,-1%[7.66 µM],.
COCCNC(C(=O)Nc1ccc(C)cc1[N+](=O)[O-])c1ccccc1 (centres undefined),25µM*,.,.,-1%,.
O=C(CN(C1CCCCC1)S(=O)(=O)c1ccc(Cl)cc1)NCc1ccncc1,-9%,?,1%,-4%,-100*
O=C(CSc1nnc(Cn2nnc(-c3ccccc3)n2)n1-c1ccccc1)Nc1ccccc1,4.5µM*,16%,-7%,-4%,?
O=C(NC(=S)Nc1ccc(S(=O)(=O)Nc2ccccc2)cc1)C1CC1,22µM*,10%[46 µM],.,0%,.
COC(=O)c1ccc(C(=O)OC)c(NC(=O)COc2ccccc2OC)c1,13µM*,-8%,-22%,0%,8
SMILES,ALDH1A1 inh,LMNA splice mod,HPGD block,Luc counter,PNC assembly inh
CC(C)(S)[C@H](N)C(=O)O,12%[13.5 µM],.,-6%,-7%[7.66 µM],.
C[N+](C)(N)Cc1csc(-c2ccc(Cl)cc2)n1,-6%[13.5 µM],.,-5%,-8%[7.66 µM],.
FC(F)(F)c1cc(-c2ccco2)nc(N2CCN(Cc3ccccc3)CC2)n1,22µM*,-19%,-19%,-5%,70
NC(=O)NNc1ncc(C(F)(F)F)cc1Cl,?,9%[9.22 µM],.,-2%,.
COc1ccc(NC(=O)CC(C)n2nc(C)cc2C)cc1Cl (centres undefined),.,-13%[46 µM],.,.,.
O=C(NCC(=O)N(Cc1cccs1)C(C(=O)NC1CCCCC1)c1ccco1)c1ccco1 (centres undefined),22µM*,4%,-4%,3%,10
CN(C)CCCN1CCC2(CCC(C(C)(C)C)CC2)CC1,8%[13.5 µM],.,-14%,-1%[7.66 µM],.
O=C(C1CC1)N1CCN(c2nc3c(Cl)cccc3s2)CC1,.,3%[46 µM],.,.,.
O=C(NCc1ccccc1F)C1CCCN(C(=O)NC2CCCCC2)C1 (centres undefined),3%,?,-12%,-2%,-124*
Cc1coc(C)c1C(=O)CC1(O)C(=O)N(Cc2ccccc2)c2ccccc21 (centres undefined),4.5µM*,5%,-27%,11%,?
Cc1ccc(-c2n[nH]c(=S)n2/N=C/c2ccncc2)cc1,5%,.,.,-2%,.
Cc1cccc(NC(=O)CC2S/C(=N/c3nccs3)N(C)C2=O)c1 (centres undefined),11%,3%,-3%,0%,10
CCOC(=O)Cc1csc(NC(=O)c2csc3c2CCCC3)n1,14µM*,3%,?,-4%,-16
CCCCNC(=S)Nc1cccc(C(C)=O)c1,5%,-3%,32µM*,-3%,?
O=C(OCn1ncc(Cl)c(Cl)c1=O)c1cccc(C(F)(F)F)c1,0.63µM*,?,18µM*,4%,?
Cc1ccccc1NC(=O)CC1SCCNC1=O (centres undefined),20%,4%,-14%,0%,-92*
CCOC(=O)c1sc(NC(=O)CSc2n[nH]c(-c3ccncc3)n2)c(C#N)c1C,35µM*,?,5µM*,-4%,34
Clc1ccc(/C=N/Nc2nn[nH]n2)cc1,4%,3%,-11%,2%,-100*
Cc1ccc(S(=O)(=O)N/N=C/c2cc(Br)c(C)o2)cc1,5.6µM*,25%,-26%,-5%,17
S=c1[nH]nc(-c2cccs2)n1Cc1ccccc1,?,?,.,-2%,.
Cn1cc(SCC(=O)N2CCN(c3ccccc3)CC2)c2ccccc21,-1%,-5%,-5%,1%,-27
CCCCn1c(=O)n(CC2CCC(C(=O)NCCCOC)CC2)c(=O)c2sccc21 (centres undefined),.,20%[46 µM],.,.,.
CCN1C(C)=C(C(=O)OC)C(c2ccccc2)N2C(=O)[C@](O)(C(=O)OC)CC(C#N)=C12 (some centres undefined),4%[13.5 µM],.,.,.,.
COc1ccc(C(=O)/C=C2\NCC3c4ccccc4CCN3C2=O)cc1 (centres undefined),7.9µM*,8%,28µM*,1%,-28
